Measurements published in PMC4336329 (PLoS ONE, 2015).
The whole screen tested about 310,000 compounds, of which about 14,000 (4.5%) showed an effect of 50% or more. The effect is printed as a negative number. This excerpt belongs to a sample that is enriched for strong results.

These molecules were tested against human ether-à-go-go-related gene (hERG) potassium channel (human, UniProt Q12809) (assay: primary screen, population patch clamp on CHO cells stably expressing hERG; higher = less effect of the substance).
human ether-à-go-go-related gene (hERG) potassium channel, sequence (Q12809 whole entry, looked up): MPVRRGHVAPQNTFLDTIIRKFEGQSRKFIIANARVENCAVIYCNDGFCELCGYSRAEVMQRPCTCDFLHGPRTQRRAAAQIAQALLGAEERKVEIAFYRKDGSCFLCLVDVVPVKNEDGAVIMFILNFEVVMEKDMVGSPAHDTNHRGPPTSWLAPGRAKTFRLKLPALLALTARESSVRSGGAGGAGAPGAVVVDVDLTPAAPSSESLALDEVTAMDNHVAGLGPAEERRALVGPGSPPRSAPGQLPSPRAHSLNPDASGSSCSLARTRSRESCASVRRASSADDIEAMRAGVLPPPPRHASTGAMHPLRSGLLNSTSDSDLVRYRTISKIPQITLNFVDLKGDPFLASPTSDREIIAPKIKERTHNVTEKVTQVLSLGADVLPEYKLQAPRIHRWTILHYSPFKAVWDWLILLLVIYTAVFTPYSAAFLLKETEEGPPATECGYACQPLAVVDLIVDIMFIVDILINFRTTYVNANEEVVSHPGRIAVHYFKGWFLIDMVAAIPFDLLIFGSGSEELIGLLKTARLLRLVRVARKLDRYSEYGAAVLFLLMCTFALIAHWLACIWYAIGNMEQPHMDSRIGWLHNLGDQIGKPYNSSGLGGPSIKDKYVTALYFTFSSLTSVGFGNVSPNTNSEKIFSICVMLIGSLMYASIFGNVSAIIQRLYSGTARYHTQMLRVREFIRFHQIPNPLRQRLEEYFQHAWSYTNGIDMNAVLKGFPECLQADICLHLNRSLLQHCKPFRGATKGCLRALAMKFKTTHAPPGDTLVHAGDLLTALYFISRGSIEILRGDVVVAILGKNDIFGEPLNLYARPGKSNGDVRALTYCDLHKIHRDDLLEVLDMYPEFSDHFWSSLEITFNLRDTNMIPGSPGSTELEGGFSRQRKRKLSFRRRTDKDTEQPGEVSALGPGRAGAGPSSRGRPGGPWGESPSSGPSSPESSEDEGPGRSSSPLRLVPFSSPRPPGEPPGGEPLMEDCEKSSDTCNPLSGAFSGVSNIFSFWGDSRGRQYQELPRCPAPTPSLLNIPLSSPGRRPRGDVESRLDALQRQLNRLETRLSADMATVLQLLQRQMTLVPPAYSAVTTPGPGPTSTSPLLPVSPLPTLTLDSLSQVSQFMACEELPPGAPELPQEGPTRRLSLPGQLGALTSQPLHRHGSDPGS
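Further: peak tail current of the secondary pulse compared with the same well before compound.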

| Compound | hERG current change (%, negative = inhibition) at 10uM [%] |
| --- | --- |
| CC(C)(C)OC(=O)NCc1n[nH]c(=S)n1C1CC1 | 14.5 |
| Cn1c(CNC(=O)c2ccco2)nnc1SCC(=O)c1ccccc1 | 10.6 |
| CN1CCN(C(=O)CSc2nc(-c3cccs3)ccc2C#N)CC1 | -4.44 |
| Cc1nc(NCc2cccnc2)c2c3c(sc2n1)CC(C)CC3 (stereo not drawn) | -25.1 |
| COCCn1c(=O)c2c(nc3n2CCCN3CCc2ccccc2)n(C)c1=O | -31.2 |
| CCN(CC(=O)N1CCN(C)CC1)S(=O)(=O)c1ccc(Cl)cc1 | -5.94 |
| O=C1C=C(NNC(=O)c2ccncc2)CC(c2ccccc2)C1 (stereo not drawn) | -1.64 |
| Cc1cccc2nc(CSc3ccc(Cl)cc3)cn12 | -74.3 |
| O=C(O)C(=O)O.O=[N+]([O-])c1cccc(OCCN2CCC(Cc3ccccc3)CC2)c1 | -71.1 |
| Cc1cc(Cl)ccc1NC(=O)CSc1nnc(Cc2cccs2)n1Cc1ccco1 | -45.3 |
| OCc1nc2ccccc2n1CCCCOc1ccccc1 | 0.828 |
| Cc1ccnc(NC(=O)c2oc3ccccc3c2C)c1 | 24.7 |
| COC(=O)c1ccc(C(=S)N2CCCCC2)cc1 | 8.89 |
| CCc1ccc(CN(C)C(=O)CCc2nnc(-c3ccc(-c4ccccc4)cc3)o2)nc1 | -65.1 |
| O=C(c1ccccc1Cl)N(Cc1ccc(Cl)c(Cl)c1)N1C(=O)CCCC1=O | -6.37 |
| CC(C)N(Cc1nnc(-c2ccccc2Br)o1)C(=O)c1cc(Cl)nc2ccccc12 | -24.9 |
| c1ccc2c(N3CCOCC3)nc(-c3ccncc3)nc2c1 | -31.3 |
| CC(C)(C)OC(=O)CNC(=O)c1nc[nH]c1C(=O)NCC(=O)OC(C)(C)C | 3.98 |
| Cc1nc2cc(C(=O)N3CCc4ccccc43)ccc2n1-c1ccc(F)c(F)c1 | -69.7 |
| Cc1cccc(CN2CCC(C(=O)Nc3ccc(-n4nc(C)cc4C)cc3)CC2)n1 | -25.2 |
| C=CCNC(=O)CN1CCC(O)(c2ccc(F)cc2)CC1 | -5.8 |
| C=CCNc1oc(Cc2cccc3ccccc23)nc1C#N | -14.7 |
| COc1ccc(S(=O)(=O)Nc2cc(C(=O)NCCCN3CCOCC3)ccc2N2CCOCC2)cc1 | 25 |
| COc1cc(OC)c(CN2CCc3c([nH]c4ccccc34)C2)cc1Br | -54.9 |

| Compound | hERG current change (%, negative = inhibition) at 10uM [%] |
| --- | --- |
| C/C=C/c1ccc(OCC(=O)O)c(OC)c1 | 12.4 |
| O=C1CC2(CCCCC2)Oc2ccccc21 | 14.4 |
| COc1cc2nc(N(CCCN(C)C)C(=O)c3ccc(S(=O)(=O)N(C)C4CCCCC4)cc3)sc2cc1OC.Cl | -51.6 |
| Fc1ccc(-c2nnc(Cc3nnc(-c4ccc(F)cc4)o3)o2)cc1 | 10.8 |
| O=C(CN1C(=O)S/C(=C\c2ccccc2)C1=O)NCCCn1ccnc1 | -23.4 |
| Cc1ccc(CNc2ccc3c(c2)ncn3C)cc1 | -33.8 |
| CC(=O)Nc1ccc(NC(=O)C(C)Sc2nnc(C3CC3)n2-c2ccccc2)cc1 (stereo not drawn) | 8.37 |
| CCc1ccc(C(=O)Nc2cc3c(cc2Cl)OCCCO3)cc1 | 23.5 |
| CN1CCN(CCCOc2ccc(-c3ccccc3)cc2)CC1.Cl | -69.1 |
| Cc1cccc(NC(=O)c2ccc3c(c2)C(=O)N(c2ccccc2C)C3=O)n1 | -10.5 |
| O=[N+]([O-])c1ccc(-c2cn(-c3ccccc3F)c(=S)[nH]2)cc1 | -3.28 |
| COc1ccc(CC2(CO)CCN(Cc3cnn(-c4ccccc4OC)c3)CC2)cc1 | -64.8 |
| C=CCn1c(=O)c2c(nc3n2CC(C)CN3CCc2ccccc2)n(C)c1=O (stereo not drawn) | -72 |
| Cc1ccc(NC2(C(F)(F)F)N=C(c3ccccc3)NC2=O)nc1 (stereo not drawn) | 18.4 |
| Cc1ccc(C(=O)Nc2cccc(S(=O)(=O)N3CCCC3)c2)o1 | -9.98 |
| O=C1CCC([N+](=O)[O-])C(C2CC=CCC2)N1 (stereo not drawn) | 4.76 |
| NC(=O)C1CCN(Cc2nc3cc(Cl)ccc3c(=O)[nH]2)CC1 | 5.22 |
| NC(=O)c1ccc[n+](CC(=O)OCCC23CC4CC(CC(C4)C2)C3)c1.[Cl-] | 11.8 |
| N=c1c(S(=O)(=O)c2ccc(F)cc2)cc2c(=O)n3ccccc3nc2n1CC1CCCO1 (stereo not drawn) | -40.8 |
| COc1ccccc1CNCC(O)(c1ccc(Cl)cc1)c1ccc(Cl)cc1 | -13.7 |
| Cc1ccc(C(=O)OCC(=O)Nc2cccc(S(=O)(=O)N3CCOCC3)c2)o1 | -53.1 |
| OC1(c2ccccc2)CN(c2ccccc2)C2=[N+]1CCS2.[Br-] (stereo not drawn) | -28.1 |
| COc1cccc(C(=O)N2CCN(Cc3cc(Br)ccc3OC)CC2)c1.O=C(O)C(=O)O | -51.8 |
| Cc1cc(Cl)c(S(=O)(=O)NCC2CCCO2)cc1OCC(N)=O (stereo not drawn) | 4.47 |

| Compound | hERG current change (%, negative = inhibition) at 10uM [%] |
| --- | --- |
| OCCC1CN(Cc2cnc(-c3ccccc3)s2)CCN1Cc1ccccc1 (stereo not drawn) | -57.5 |
| N=C1N(/N=C/c2ccccc2)C(=Nc2ccccc2)C(=S)N1c1ccccc1 | 2.03 |
| CC(=O)N1N=C(c2ccc(C)cc2)OC1c1ccc(Br)cc1 (stereo not drawn) | 27.8 |
| COc1ccc(NS(=O)(=O)c2ccc(Oc3ncccn3)cc2)cc1 | 3.85 |
| Cc1cc(-c2ccccc2)oc(=O)c1NC(=O)c1ccccc1 | 3.11 |
| COC(=O)CCCC(=O)N(C)CC1CCCN(CCc2ccccc2C)C1 (stereo not drawn) | -53.6 |
| COC(=O)CSc1[nH]c2ccc(Br)cc2c1[N+](=O)[O-] | 16.7 |
| Cc1ccc(C)c(-n2c(=O)c(C#N)cc3c(=O)n4ccccc4nc32)c1 | 30.5 |
| O=C(CCC1CCCC1)N1CCC(N2CCCCCC2)CC1.O=C(O)C(=O)O | -29.9 |
| CC(=O)N=c1c(C#N)cc2c(=O)n3cccc(C)c3nc2n1CCCOC(C)C | -50.4 |
| CC1CCc2sc(C(=O)NCC(C)(C)N3CCOCC3)cc2C1 (stereo not drawn) | -32.6 |
| O=C(c1cccs1)N1CCC(c2nc3ccccc3s2)CC1 | -57.2 |
| COc1ccc(-c2nnc(C3CCN(S(=O)(=O)c4ccccc4)CC3)o2)cc1 | -47.4 |
| COc1ccc(N2CCN(Cc3nnc(-c4ccccc4)o3)CC2)cc1 | -0.362 |
| O=[N+]([O-])c1cccc(/C=N/n2c(C3CCCCC3)n[nH]c2=S)c1 | 11.9 |
| Cc1ccc(C)c(S(=O)(=O)N2CCCC2CNC(=O)C(=O)NCCc2ccco2)c1 (stereo not drawn) | -21.2 |
| COC(=O)c1ccc2nc(NC(=O)C3CC3)sc2c1 | 14 |
| CCN(CC)CCN(C)Cc1nc(C(c2ccccc2)c2ccccc2)no1 | -57.7 |
| CCCCN(CC)Cc1ccc(CNC(=S)Nc2ccc(C)cc2Cl)o1 | -32.1 |
| Cn1cccc1C(=O)OCc1csc(-c2ccccc2)n1 | -20.9 |
| CC(=O)c1ccc(OCC(=O)Nc2c(C)nn(-c3ccccc3)c2C)cc1 | -2.73 |
| O=C1CN(C(=O)CN2CCOCC2)C(c2ccccc2)c2cc(Br)ccc2N1 (stereo not drawn) | -32.3 |
| COc1ccc(NC(=O)N(CCO)Cc2cc3c(C)cc(C)cc3[nH]c2=O)cc1 | -15.3 |
| COc1ccc(C(=O)NNc2cc(C)nc(NNC(=O)c3ccc(OC)cc3)n2)cc1 | 7.94 |

| Compound | hERG current change (%, negative = inhibition) at 10uM [%] |
| --- | --- |
| O=C(N/N=C/c1cccc(Oc2ccc([N+](=O)[O-])cc2[N+](=O)[O-])c1)c1cncc(Br)c1 | -32.1 |
| COCCN(C(=O)C1CC(=O)N(Cc2ccccc2)C1)c1nc(-c2ccc([N+](=O)[O-])cc2)cs1 (stereo not drawn) | -29.7 |
| O=C(CSc1nc(=O)n2ccccc2n1)NCc1ccc2c(c1)OCO2 | -37.8 |
| O=C(Nc1nnc(COc2ccc(Cl)cc2)s1)c1cccs1 | -6.91 |
| CCCC(=O)c1ccc(N2CCN(C(=O)c3ccc(Br)cc3)CC2)c(F)c1 | 2.35 |
| Cc1sc2ncnc(OCC(=O)N3CCN(S(=O)(=O)c4ccccc4)CC3)c2c1C | -2.31 |
| NNC(=O)c1sccc1OCc1ccc(Cl)cc1Cl | -18.5 |
| COc1ccc2nc(NC(=O)Cn3cnc4ccccc4c3=O)sc2c1 | -4.49 |
| COc1ccc(NS(=O)(=O)c2ccc(NS(=O)(=O)c3cccs3)cc2)cc1 | 11.8 |
| Cc1ccc(S(=O)(=O)N(CC(=O)NCc2cccnc2)C2CCCCC2)cc1 | -63.3 |
| COCCCNC(=S)Nc1cccc(S(=O)(=O)NC2=NCCC2)c1 | 36.7 |
| O=S1(=O)N=C(N(Cc2cccs2)c2ccc(O)cc2)c2ccccc21 | -39.1 |
| CCOC(=O)c1c(NC(NC(=O)C(C)C)C(Cl)(Cl)Cl)sc2c1CCC2 (stereo not drawn) | 11 |
| c1ccc(SCCOCCN2CCc3ccccc3C2)cc1 | -75.3 |
| O=C(Nc1ccc2c(c1)CCC2)c1cccc(S(=O)(=O)N2CCN(c3ccc(F)cc3)CC2)c1 | -3.29 |
| O=c1cc(N2CCN(Cc3ccccc3)CC2)[nH]c(=O)n1-c1ccc(Br)cc1 | -10.7 |
| CCn1nc(C)c(CNC(=O)C2CCC(=O)N(CCc3ccc(Cl)cc3)C2)c1C (stereo not drawn) | -21.6 |
| CCN(CC)CCCn1c2c(c(SCC(=O)Nc3cc(OC)cc(OC)c3)nc1=O)CCC2 | -64.4 |
| O=C(/C=C/Nc1ccccc1F)c1cccs1 | 1.08 |
| O=C(c1ccco1)N1CCN(c2ccc(Cl)c(Cl)c2)CC1 | -29.7 |
| CCc1nc(Nc2ccccc2)c2oc3ccccc3c2n1.Cl | -5.28 |
| Cc1cccn2c(=O)c3cc(C(=O)NC(C)c4ccccc4)c(=N)n(CCCn4ccnc4)c3nc12 (stereo not drawn) | -68.1 |
| C[C@H](NC(=O)[C@@H]1CSC2c3ccccc3C(=O)N21)C(=O)NC1CCCC1 (stereo partly drawn) | 10.5 |
| COCc1cc(CN2CCN(CCCc3ccccc3)C(CCO)C2)ccc1OC (stereo not drawn) | -66.1 |
